Measured values reported in ChEMBL document CHEMBL4513216, “Probing the Open Global Health Chemical Diversity Library for Multistage-Active Starting Points for Next-Generation Antimalarials” (ACS Infect Dis, 2020).
Out of some 69,000 compounds screened, about 8,600 (12%) showed an effect of 50% or more. Only a selection was taken, and strong results are over-represented in it overall.

The compounds below were run on Plasmodium berghei (assay: Screen against P. berghei liver stage (PbLuc), transformed with Luciferase, at 10uM). Conditions: tested at 10 uM.
Format: functional, HepG2
Work on `Cc1cc(C)n(CCNCc2cc(-c3ccccc3)c[nH]c2=O)n1` yielded an INHIBITION of 7.43%.
`CCOCC(=O)N1Cc2nccn2CC(CN2CCCC2)C1` (stereo not drawn) was tested, and the INHIBITION was 34.6%.
In the case of `CC(C)(C)CC(=O)NCC(=O)Nc1ccn(Cc2ccncc2)n1`, the INHIBITION is reported as -12.4%.
Compound `Cc1ccc(OCC(O)CN2CCc3c(ncn3C3CC3)C2)cc1` (stereo not drawn) has an INHIBITION of 58.5%.
With `O=C([C@H]1CC[C@@H]2[C@@H](CCN2C2CCCCC2)O1)N1CCOCC1` the INHIBITION was 20.6%.
In the case of `O=C(C1CCOCC1)N1CCC(OCc2cccnc2)CC1`, the INHIBITION is reported as 85.2%.
For `Cc1cccc(C(=O)NCc2ccc(N3CCCCC3)nc2)n1`, the INHIBITION was 8.48%.
In the case of `c1ccc(CN2CCc3nnc(CN4CCCCC4)n3CC2)nc1`, the INHIBITION is reported as -2.84%.
Compound `Cc1ccc(C(=O)NCCCn2cncn2)c(=O)[nH]1` has an INHIBITION of 4.41%.
For `FC(F)(F)c1cccc(CNc2nccc(C(F)(F)F)n2)c1`, the INHIBITION was -24.2%.
With `CC(=O)N1CCC2(CC1)CCN(C(=O)c1ccc(F)c(C(F)(F)F)c1)C2` the INHIBITION was 12.4%.
`CCc1nnc(CN2CCOC(Cn3cccn3)C2)o1` (stereo not drawn) was tested, and the INHIBITION was -5.25%.
`CC1CCN(c2nc(O)cc(C3CC(=O)N(C4CCCCC4)C3)n2)CC1` (stereo not drawn) gave an INHIBITION of 11.475%.
`CCN1CCCCC1C(=O)N1CCN(C(=O)OC)CC1` (stereo not drawn) showed an INHIBITION of 29.9%.
`O=C(COCC1CCCO1)N(Cc1cccnc1)c1ccc(F)cc1` (stereo not drawn) was tested, and the INHIBITION was 53.3%.
With `Cc1c(CN2CC[C@@H](N3CCC(O)CC3)[C@H](O)C2)[nH]c2ccc(F)cc12` the INHIBITION was 66.9%.
`O=c1c(Cc2ccccc2)c(O)ccn1CCc1ccccc1` was tested, and the INHIBITION was 56.2%.
Compound `CC(C)COc1ccc(C2SCC(=O)Nc3c2c(=O)[nH]n3C(C)C)cc1` (stereo not drawn) has an INHIBITION of 52.4%.
`CNc1ncccc1CN1CCN(C(C)=O)CC(C(N)=O)C1` (stereo not drawn) was tested, and the INHIBITION was -61.5%.
In the case of `Cc1nc(COC[C@H]2CCC[C@]23CN(C2CCOC2)CCO3)cs1` (stereo partly drawn), the INHIBITION is reported as 49.7%.
For `COCc1nc2cc(NCc3ccc(CO)o3)ccc2o1`, the INHIBITION was 90.2%.
`CC(NC(=O)N1CCS(=O)(=O)CC1)c1c(F)cccc1Cl` (stereo not drawn) was tested, and the INHIBITION was -5.275%.
`CC(=O)NCc1cncc(C2CCCN2C2CCOCC2)n1` (stereo not drawn) was tested, and the INHIBITION was -4.15%.
`Cc1ccc(Oc2ncccc2CNC(=O)NC2CCCCC2)cn1` gave an INHIBITION of 19.4%.
`c1ccc(CN2CCNCC(Cc3cnccn3)C2)cc1` (stereo not drawn) showed an INHIBITION of -11.4%.
`CC1(C)Cc2nc(C(C)(C)C)ncc2C(NC(=O)CN)C1` (stereo not drawn) gave an INHIBITION of 36.8%.
Compound `CC(C)CN1CCc2[nH]cnc2C12CCN(C(=O)c1ccnn1C)CC2` has an INHIBITION of 65.8%.
For `CCc1cnc(NCCCN2CCC(O)CC2)nc1`, the INHIBITION was -52.7%.
Compound `CCC1COCCN1C(=O)NCc1nccn1Cc1ccccc1` (stereo not drawn) has an INHIBITION of 40.7%.
`CN(C(=O)c1cc(Cl)c[nH]1)C1CCN(c2ccccn2)CC1` was tested, and the INHIBITION was 50.4%.
Work on `CC(C)c1nccn1Cc1cc(C(=O)NCC(C)n2ccnc2)n[nH]1` (stereo not drawn) yielded an INHIBITION of 26%.
With `Cc1nc(CN2CCC3(CCN(Cc4cnn(C)c4)C3)C2=O)cs1` (stereo not drawn) the INHIBITION was 25.3%.
Work on `CCN1CCN(C(=O)c2cnc3c(cnn3C3CCCC3)c2)CC1` yielded an INHIBITION of 19.2%.
`O=C(c1ccc(Cl)cc1)N1CCC2(C1)C(=O)Nc1ccccc12` (stereo not drawn) gave an INHIBITION of -18.8%.
With `Cn1ccc(CN2CC(Cc3nccc4cc[nH]c34)C2)n1` the INHIBITION was 41.5%.
In the case of `O=C(Cc1cccnc1)N1CCCC2(CCN(CC3CCOCC3)C2)C1` (stereo not drawn), the INHIBITION is reported as 18.5%.
In the case of `c1ncn(CC2CN(Cc3ccc4c(c3)OCCO4)CCO2)n1` (stereo not drawn), the INHIBITION is reported as 17.4%.
Compound `CCC(O)CNc1ccc(-c2nc(CC(C)C)no2)cn1` (stereo not drawn) has an INHIBITION of 1.79%.
With `Cc1nccc(NCc2cncc3c2CCN(CCN(C)C)C3)n1` the INHIBITION was 29.4%.
In the case of `CCN(C)S(=O)(=O)NCC1CCN(Cc2ccccc2C)CC1`, the INHIBITION is reported as 24%.
`CC(C)(C)c1cc(=O)n2c(n1)SCC(C(=O)NCc1cccs1)C2` (stereo not drawn) gave an INHIBITION of 28%.
For `N#Cc1cccc(CS(=O)(=O)NC(Cc2ccccc2)C(N)=O)c1` (stereo not drawn), the INHIBITION was 58.1%.
In the case of `COC(=O)c1cccc(S(=O)(=O)NC(=O)COC2CCCCC2)c1`, the INHIBITION is reported as 38.8%.
Compound `CCCN(Cc1cnn(C)c1)S(=O)(=O)c1ccc(F)c(C#N)c1` has an INHIBITION of -32.4%.
`CCC[C@@H]1CN(S(=O)(=O)c2ccc3[nH]c(=O)[nH]c3c2)C[C@H]1NC(C)=O` showed an INHIBITION of 3.73%.
`COc1ccc([C@@H]2NC(=O)N[C@H]3OCCC[C@H]32)cc1` gave an INHIBITION of 42.1%.
With `COc1cc2c(nn1)CCN(Cc1noc(CC(C)C)n1)C2` the INHIBITION was 17.4%.
In the case of `C=C(C)COc1cccc(C(=O)NCCCc2nnn[nH]2)c1`, the INHIBITION is reported as 9.41%.
`C[C@@H]1CN(Cc2ccoc2)C[C@]12CCN(CC(=O)N(C)C)C2=O` was tested, and the INHIBITION was 23.5%.
With `Cc1cnn(CC2CCCN2C(=O)CCc2ccco2)c1` (stereo not drawn) the INHIBITION was 45.9%.
`CN(C)CCN1C(=O)CCC12CCCN(C(=O)CC1CC1)CC2` (stereo not drawn) gave an INHIBITION of 51.9%.
`O=C1NCC[C@]12CN(Cc1ccoc1)C[C@H]2c1ccccc1` showed an INHIBITION of -38.1%.
For `Cc1cc(C)c(C(=O)Nc2cccc(CN3CCC(CO)CC3)c2)o1`, the INHIBITION was -30%.
`CC(C)N1CCC(C(=O)N2CCC(c3ccc(F)cc3)C2)CC1` (stereo not drawn) showed an INHIBITION of 73%.
`Cc1ncsc1CCN(C)C(=O)CN1CCOC1=O` showed an INHIBITION of 61.8%.
Work on `COCC(=O)N1CCc2nc(C(=O)Nc3cccnc3)sc2CC1` yielded an INHIBITION of -52.3%.
Work on `COc1ccc(NC(=O)N(C)Cc2ccco2)cn1` yielded an INHIBITION of 0.705%.
`COCCN1CCC(NC(=O)Nc2cccc(F)c2)C1` (stereo not drawn) showed an INHIBITION of 28.9%.
For `Cc1cccc(-c2noc(CN3CCc4c(ncn4C4CC4)C3)n2)c1`, the INHIBITION was 18.3%.
Compound `CCC(C)C(=O)NCc1cccc(N2CCCCC2=O)c1` (stereo not drawn) has an INHIBITION of 11.6%.
With `CCN1CC2(CCN(C(=O)C(C)Oc3ccc(F)cc3F)CC2)OC1=O` (stereo not drawn) the INHIBITION was 52.5%.
Compound `CC1=N[C@@]2(CC[C@@H]3CN(Cc4cccc(Cl)c4)C[C@@H]32)C(=O)N1CC1CC1` has an INHIBITION of 14.9%.
Work on `CC(C)CCn1cc(C(C(=O)O)N2CCSCC2)cn1` (stereo not drawn) yielded an INHIBITION of 17.6%.
In the case of `CCCS(=O)(=O)N1C[C@@H]2C[C@H](C(=O)Nc3cccnc3)[C@H](C1)O2`, the INHIBITION is reported as 34.6%.
`CCCS(=O)(=O)N1CCc2nc(N3CCOCC3)nc(N(C)C)c2C1` was tested, and the INHIBITION was 43.8%.
In the case of `Cc1ncc(CN2CCc3c(nc(-c4ccccn4)[nH]c3=O)C2)n1C`, the INHIBITION is reported as 31.6%.
In the case of `CC(C)(NC(=O)CCc1ccco1)c1ccc2c(c1)OCCO2`, the INHIBITION is reported as 10.6%.
Compound `Cc1nc(C(=O)N2CCN(S(=O)(=O)N(C)C)CC2)c(-c2ccccc2)s1` has an INHIBITION of 36.6%.
